Test results: PubChem BioAssay
Active and inactive are the calls of the source. The rule behind the calls is not given here.

Key:
[1] = tested on: Botulinum neurotoxin type F light chain protease (Clostridium botulinum); assay: Botulinum neurotoxin type F light chain protease inhibition, multiplex microsphere flow cytometry, validation set (AID 588459); conditions: multiplex microsphere protease substrate cleavage assay, at 10 µM, hits give high values
[2] = biological target: Botulinum neurotoxin type A (Clostridium botulinum) (UniProt P0DPI0); assay: BoNT/A light chain protease inhibitors, biochemical, multiplex microsphere flow cytometry, validation set (AID 588460); conditions: at 10 µM, hits give high values
[3] = biological target: Lethal factor (Bacillus anthracis) (UniProt P15917); assay: Lethal factor protease inhibitors, Bacillus anthracis, multiplex microsphere cleavage assay, validation set (AID 588461); conditions: flow cytometry, at 10 µM, hits give high values

Measured: inhibition

COc1ccc2oc(=O)c(C(=O)N3CCN(c4ccccc4)CC3)cc2c1
inactive: [1] -1% | [2] 0.2% | [3] 1.6%

CCOC(=O)Cc1c(C)nc(N)[nH]c1=O
inactive: [1] 2.8% | [2] 0.8% | [3] -3.1%

CC(=O)[C@H]1CC[C@H]2[C@@H]3C[C@H](C)C4=CC(=O)CC[C@]4(C)[C@H]3[C@@H](O)C[C@]12C
inactive: [1] 5.1% | [2] 0.9% | [3] -8.6%

O=C(Nc1c(C(=O)O)[nH]c2ccccc12)NC1CCCCC1
inactive: [1] 1.6% | [2] 0.4% | [3] -2.2%

CCCCOc1ccc(OCCCN2CCOCC2)cc1
inactive: [1] -1.1% | [2] 0.4% | [3] -4.8%

COC(=O)c1[nH]c2ccc(C)cc2c1NC(=O)CN1CCc2cc(OC)c(OC)cc2C1
inactive: [1] -1.9% | [2] -1.7% | [3] 2.1%

CC(C)[C@H](NC(=O)[C@@H]1CSCN1C(=O)OC(C)(C)C)C(=O)NCC1CCC(C(=O)O)CC1 (some centres undefined)
inactive: [1] -1.3% | [2] -1.5% | [3] -2.2%

COc1ccc(C(=O)/C=C2/c3ccccc3CC(C)(C)N2C)cc1
inactive: [1] -2.7% | [2] -1.8% | [3] -1.2%

CCCCC(=O)O[C@]1(C(=O)CO)CC[C@H]2[C@@H]3CCC4=CC(=O)CC[C@]4(C)[C@H]3[C@@H](O)C[C@@]21C
inactive: [1] -3.5% | [2] -0.5% | [3] -2.1%

COc1ccccc1/C=C/C(=O)OCCN1CCOCC1
inactive: [1] 3% | [2] -2.1% | [3] -6.7%

COc1cc(OC)c(-c2nc3cnccc3n2C)cc1OC
inactive: [1] -2.3% | [2] -1.9% | [3] -1.6%

CCCCC[C@H](O)/C=C/[C@@H]1[C@@H](C/C=C\CCCC(=O)OC)[C@@H](O)C[C@H]1O
inactive: [1] -3.3% | [2] -1% | [3] -1.1%

CC(=O)c1c(N)nc2n(c1=O)CCCCC2
inactive: [1] -2.9% | [2] -1% | [3] -2.9%

CC(=O)OCC(=O)[C@@]12OC3(CCCC3)O[C@@H]1C[C@H]1[C@@H]3CCC4=CC(=O)C=C[C@]4(C)[C@@]3(F)[C@@H](O)C[C@@]12C
inactive: [1] 0.8% | [2] -0.9% | [3] -0.7%

Cc1ccc(C(CC(=O)NCc2ccco2)c2ccc(OC(C)C)cc2)cc1 (centres undefined)
inactive: [1] 0.4% | [2] -1.6% | [3] -4%

Cc1cc(C)c(NC(=O)NC(=O)C(Cl)(Cl)Cl)c(C)c1
inactive: [1] 2.9% | [2] 0.1% | [3] -3.8%

O=C(O)c1cnccn1
inactive: [1] -5.5% | [2] -1.6% | [3] -1.5%

Cc1ccnc(NS(=O)(=O)c2ccc(N)cc2)n1
inactive: [1] 5.2% | [2] -0.3% | [3] -1.5%

CC(C)=CCCC1=CCC2C(=O)NNC(=O)C2C1 (centres undefined)
inactive: [1] -1.6% | [2] -1% | [3] 3%

O=C(CCCC(=O)OCC1CCCO1)OCC1CCCO1 (centres undefined)
inactive: [1] 1.9% | [2] -0.9% | [3] -1.6%

CCCCC[C@H](O)/C=C/C1=C(CCCCCCC(=O)O)C(=O)CC1
inactive: [1] -0.6% | [2] -0.5% | [3] 2.4%

O=C(OCCN1CCCC1)C1(c2ccccc2)CCCC1
inactive: [1] -3.9% | [2] -2.9% | [3] 2.6%

CCc1nc2ccccc2n1Cc1ccc(OC)c(OC)c1
inactive: [1] -1.2% | [2] 0.6% | [3] 0.6%

Cc1ccc2[nH]c3c(c2c1)CN(C)CC3
inactive: [1] -2.8% | [2] -0.7% | [3] -15%

Cc1ncc([N+](=O)[O-])n1CC(O)CCl (centres undefined)
inactive: [1] 3.5% | [2] -0.1% | [3] 2.5%

COc1ccc(CCNC(=S)NC(=O)/C=C/c2ccc(C)cc2)cc1OC
inactive: [1] 0.1% | [2] -1.3% | [3] -7.3%

Cn1c(=O)c2c(ncn2CC(O)CO)n(C)c1=O (centres undefined)
inactive: [1] 2.3% | [2] 1% | [3] 2%

CO[C@H]1C=CO[C@@]2(C)Oc3c(C)c(O)c4c(O)c(c(C=NN5CCN(C)CC5)c(O)c4c3C2=O)NC(=O)C(C)=CC=C[C@H](C)[C@H](O)[C@@H](C)[C@@H](O)[C@@H](C)[C@H](OC(C)=O)[C@@H]1C
inactive: [1] -7.2% | [2] 0.5% | [3] -7.3%
